# Experimental data as given in PubChem BioAssay (Tox21).
# Values joined by “and” are separate entries in the source; they are usually repeats but may differ in a detail not shown here. Identical values can stand only once. Records with an inconclusive call do not appear. Where a call stands in place of a potency, no number is given. More than one record can exist for a structure, and the calls need not agree. Active and inactive are the calls of the source. The call rests on the fitted dose curve; in most records, active means well fitted curve in the direction sought with a large enough effect in the repeat runs; inconclusive means weak or mixed curves; inactive means no such curve, though single readings can be large; an effect the other way counts as inactive or inconclusive.
# What was measured:
# [1] = target: Cytochrome P450 2C9 (Homo sapiens) (UniProt P11712); assay: Cytochrome P450 Family 2 Subfamily C Member 9 (CYP2C9) small molecule antagonists: luciferase reporter qHTS assay (AID 1671198); on activity change, negative = inhibition: series mostly up to about 120 µM
# Cytochrome P450 2C9 (Homo sapiens), sequence (P11712 whole entry, looked up): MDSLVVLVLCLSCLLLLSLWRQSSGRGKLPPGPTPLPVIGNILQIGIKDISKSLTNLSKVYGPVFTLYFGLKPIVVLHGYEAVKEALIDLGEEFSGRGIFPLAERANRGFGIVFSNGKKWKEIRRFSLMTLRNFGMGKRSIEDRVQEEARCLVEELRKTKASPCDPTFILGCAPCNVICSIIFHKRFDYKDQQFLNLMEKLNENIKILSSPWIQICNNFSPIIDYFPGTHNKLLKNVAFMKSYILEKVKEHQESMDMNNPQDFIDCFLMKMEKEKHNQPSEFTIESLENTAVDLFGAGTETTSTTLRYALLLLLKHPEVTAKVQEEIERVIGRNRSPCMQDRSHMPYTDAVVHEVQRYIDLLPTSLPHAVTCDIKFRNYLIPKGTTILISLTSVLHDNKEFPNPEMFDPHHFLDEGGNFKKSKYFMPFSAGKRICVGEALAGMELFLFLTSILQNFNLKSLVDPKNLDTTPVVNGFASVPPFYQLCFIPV
# Summary of the method: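 CYP2C9 activity was measured with a P450-Glo proluciferin substrate. Enzyme–substrate mix was held with compound for 10 min at room temperature, then NADPH regeneration solution was added for 1 h at 37C. Luciferin product was read as luminescence.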
# [2] = target: Cytochrome P450 1A2 (Homo sapiens) (UniProt P05177); assay: Cytochrome P450 Family 1 Subfamily A Member 2 (CYP1A2) small molecule antagonists: luciferase reporter qHTS assay (AID 1671199); on activity change, negative = inhibition: series mostly up to about 120 µM
# Cytochrome P450 1A2 (Homo sapiens), sequence (P05177 whole entry, looked up): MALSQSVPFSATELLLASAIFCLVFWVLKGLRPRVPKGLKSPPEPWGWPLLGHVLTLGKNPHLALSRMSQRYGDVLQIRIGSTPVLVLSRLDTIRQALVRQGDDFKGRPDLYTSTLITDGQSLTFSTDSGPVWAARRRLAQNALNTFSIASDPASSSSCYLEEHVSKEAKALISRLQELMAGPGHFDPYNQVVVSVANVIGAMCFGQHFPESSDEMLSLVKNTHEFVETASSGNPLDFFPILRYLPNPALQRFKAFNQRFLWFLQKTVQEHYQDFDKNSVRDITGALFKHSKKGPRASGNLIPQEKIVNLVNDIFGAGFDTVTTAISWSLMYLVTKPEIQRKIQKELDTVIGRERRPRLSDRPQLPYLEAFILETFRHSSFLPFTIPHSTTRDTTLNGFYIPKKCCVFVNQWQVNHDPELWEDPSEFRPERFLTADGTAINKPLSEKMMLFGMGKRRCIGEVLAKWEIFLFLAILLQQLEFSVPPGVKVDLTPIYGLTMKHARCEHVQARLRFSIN
# Summary of the method: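 P450-Glo CYP1A2 enzyme–proluciferin substrate mix with compound 10 min at room temperature, then NADPH regeneration 1 h at room temperature. Luciferin detection reagent added, luminescence read after 20 min; furafylline positive control.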
# [3] = target: Voltage-gated inwardly rectifying potassium channel KCNH2 (Homo sapiens) (UniProt Q12809); assay: Human Ether-a-go-go-Related Gene (hERG) channel small molecule antagonists: fluorescence cell-based qHTS assay (AID 1671200);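 on activity change, negative = inhibition: hERG-expressing U2OS cells given a thallium stimulus after FluxOR II dye loading; series mostly up to about 77 µM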
# Voltage-gated inwardly rectifying potassium channel KCNH2 (Homo sapiens), sequence (Q12809 whole entry, looked up): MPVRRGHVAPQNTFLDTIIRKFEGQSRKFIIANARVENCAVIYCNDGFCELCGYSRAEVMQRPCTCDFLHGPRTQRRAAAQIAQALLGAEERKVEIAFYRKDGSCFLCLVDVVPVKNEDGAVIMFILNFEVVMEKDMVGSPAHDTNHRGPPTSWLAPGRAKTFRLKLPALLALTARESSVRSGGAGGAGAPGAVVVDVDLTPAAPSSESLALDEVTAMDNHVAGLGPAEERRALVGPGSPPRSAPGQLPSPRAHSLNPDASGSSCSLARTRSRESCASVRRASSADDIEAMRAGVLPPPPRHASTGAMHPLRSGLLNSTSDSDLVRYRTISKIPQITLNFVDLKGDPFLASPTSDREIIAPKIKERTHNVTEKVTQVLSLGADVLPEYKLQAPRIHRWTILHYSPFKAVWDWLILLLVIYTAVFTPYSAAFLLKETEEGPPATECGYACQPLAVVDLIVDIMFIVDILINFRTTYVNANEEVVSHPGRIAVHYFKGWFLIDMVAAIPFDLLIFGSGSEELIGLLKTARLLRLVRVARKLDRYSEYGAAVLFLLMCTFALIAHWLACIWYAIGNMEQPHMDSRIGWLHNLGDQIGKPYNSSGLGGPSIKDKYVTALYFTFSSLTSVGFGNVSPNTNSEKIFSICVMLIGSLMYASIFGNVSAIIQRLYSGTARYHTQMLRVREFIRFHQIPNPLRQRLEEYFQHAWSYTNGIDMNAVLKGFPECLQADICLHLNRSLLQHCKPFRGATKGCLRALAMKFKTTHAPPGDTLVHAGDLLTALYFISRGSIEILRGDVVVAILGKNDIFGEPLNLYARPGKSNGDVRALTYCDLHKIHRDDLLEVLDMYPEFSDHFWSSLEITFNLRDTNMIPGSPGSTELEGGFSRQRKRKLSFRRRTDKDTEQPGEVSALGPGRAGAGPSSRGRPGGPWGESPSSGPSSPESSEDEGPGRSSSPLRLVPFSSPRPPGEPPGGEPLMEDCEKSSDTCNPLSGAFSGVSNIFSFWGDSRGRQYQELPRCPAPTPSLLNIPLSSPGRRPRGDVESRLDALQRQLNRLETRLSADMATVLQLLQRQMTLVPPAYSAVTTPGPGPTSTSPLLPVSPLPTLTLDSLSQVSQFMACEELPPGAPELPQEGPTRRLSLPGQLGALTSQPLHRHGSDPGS
# Summary of the method: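 Quantitative HTS in hERG-U2OS cells: thallium entry through the channel reports activity, read as continuous 480/540 nm fluorescence over 2 min after stimulus addition.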
# [4] = target: Cytochrome P450 3A4 (Homo sapiens) (UniProt P08684); assay: Cytochrome P450 Family 3 Subfamily A Member 4 (CYP3A4) small molecule antagonists: luciferase reporter qHTS assay (AID 1671201); on activity change, negative = inhibition: series mostly up to about 120 µM
# Cytochrome P450 3A4 (Homo sapiens), sequence (P08684 whole entry, looked up): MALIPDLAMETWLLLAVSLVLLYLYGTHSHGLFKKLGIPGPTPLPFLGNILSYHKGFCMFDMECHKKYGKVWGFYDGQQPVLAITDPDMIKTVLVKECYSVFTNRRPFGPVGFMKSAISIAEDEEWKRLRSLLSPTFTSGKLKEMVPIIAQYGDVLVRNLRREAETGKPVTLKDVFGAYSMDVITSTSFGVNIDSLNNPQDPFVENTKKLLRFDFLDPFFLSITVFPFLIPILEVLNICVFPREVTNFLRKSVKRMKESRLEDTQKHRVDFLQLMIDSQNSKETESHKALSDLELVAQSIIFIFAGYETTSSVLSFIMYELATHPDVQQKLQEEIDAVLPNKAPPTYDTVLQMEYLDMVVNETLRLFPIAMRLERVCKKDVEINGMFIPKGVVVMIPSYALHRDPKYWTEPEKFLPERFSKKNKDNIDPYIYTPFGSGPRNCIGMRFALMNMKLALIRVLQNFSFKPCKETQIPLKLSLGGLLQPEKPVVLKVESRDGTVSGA
# Summary of the method: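 Inhibition of CYP3A4 is measured as loss of light: the enzyme converts a proluciferin substrate to luciferin, detected luminescently. Reaction ran 1 h at room temperature with NADPH regeneration after a 10 min compound preincubation.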
# Further: nearly all actives have a fitted effect of over 50% in size.
# Potency means the concentration at half of the fitted maximal effect.
SMILES,Potency [1],Potency [2],Potency [3],Potency [4],"activity change, negative = inhibition [2]"
OC1C(O)C(O)C(O)C(O)C1O (centres undefined),inactive,inactive,inactive,inactive,
N#Cc1ccccc1,inactive,inactive,inactive,inactive,
CN/C(=C\[N+](=O)[O-])NCCSCc1csc(CN(C)C)n1,inactive,inactive,inactive,inactive,
C=CC[N+](C)(C)CC=C,inactive,inactive,inactive,inactive,
CC(=O)c1ccc(O)cc1,inactive,inactive,inactive,inactive,
NCCNCCN,inactive,71.2 µM (active) and inactive,inactive,inactive,
CC1(C)OC[C@@H]2O[C@@]3(C(=O)O)OC(C)(C)O[C@H]3[C@@H]2O1,inactive,inactive,inactive,inactive,
CC(C)OP(=O)(CP(=O)(OC(C)C)OC(C)C)OC(C)C,inactive,inactive,inactive,,
CCCCCCCC=O,inactive,inactive,inactive,inactive,
Cc1ccc(S(=O)(=O)N=C=O)cc1,inactive,inactive,inactive,inactive,
COc1ccc([N+](=O)[O-])cc1N,40.1 µM (active) and 63.3 µM (active),22.5 µM (active) and 31.7 µM (active),inactive,35.7 µM (active) and 35.6 µM (active),
Cc1ccc([N+](=O)[O-])cc1S(=O)(=O)O,56.4 µM (active),inactive and 63.3 µM (active),inactive,inactive,
CCOCC(=O)O,inactive,inactive,inactive,inactive,
COc1ccc(N)c(C)c1,35.4 µM (active) and 63.3 µM (active),15.8 µM (active) and 12.6 µM (active),inactive,31.6 µM (active),
CC(C)(C#N)c1cc(Cn2cncn2)cc(C(C)(C)C#N)c1,9.75 µM (active) and 8.71 µM (active),9.75 µM (active) and 15.5 µM (active),inactive,,
CC(C)c1cccc(C(C)C)c1,inactive,inactive,inactive,inactive,
C=CCCCCCCCCC(=O)O,39.9 µM (active),inactive,inactive,inactive,
CCCCC(C=O)CC (centres undefined),inactive,inactive,inactive,inactive,
CC(=O)OCc1ccccc1,inactive,inactive,inactive,inactive,
CC(C)(Oc1ccc(CCNC(=O)c2ccc(Cl)cc2)cc1)C(=O)O,28.3 µM (active) and 13.8 µM (active),inactive,inactive,inactive,
O=C1c2ccccc2CCc2ccccc21,36.3 µM (active),1.45 µM (active) and 1.62 µM (active),inactive,inactive,

SMILES,Potency [1],Potency [2],Potency [3],Potency [4],"activity change, negative = inhibition [2]"
CC(C)CC(=O)CC(C)CC(C)C (centres undefined),inactive,inactive,inactive,inactive,
CC(C)=CCl,inactive,inactive,inactive,inactive,
CCCCCCCCCCCCCCCC(=O)OC(C)C,inactive,inactive,inactive,inactive,
CN1C(=O)CC[C@H]1c1cccnc1,inactive,inactive,inactive,,
CCOC(=O)n1ccn(C)c1=S,inactive,39.9 µM (active) and inactive,inactive,inactive,
Brc1ccc(Br)c(Br)c1,inactive,inactive,inactive,inactive,
NCCN1CCNCC1,inactive,inactive,inactive,inactive,
CC(C)OC(=O)COc1ccc(Cl)cc1Cl,35 µM (active) and 35.6 µM (active),6.23 µM (active) and 63.3 µM (active),inactive,inactive,
CCCOC(=O)c1ccccc1,inactive,inactive,inactive,inactive,
C=C(C)CNCC,inactive,inactive,inactive,inactive,
CCO[Si](CCCN)(OCC)OCC,inactive,inactive,inactive,inactive,
COc1ccc(CCC(C)=O)cc1,inactive,22.4 µM (active) and 20.4 µM (active),inactive,inactive,
CC(=O)OC1CC(C)OC(C)O1 (centres undefined),inactive,inactive,inactive,inactive,
CCCCCCCCCCCC(=O)OC,inactive,inactive,inactive,inactive,
CC(CCl)OP(=O)(OC(C)CCl)OC(C)CCl (centres undefined),40 µM (active) and 59.5 µM (active),28.3 µM (active) and 14.9 µM (active),inactive,,
CCCCCCO,inactive,inactive,inactive,inactive,
CC(C)(C)c1cc(Cc2cc(C(C)(C)C)c(O)c(C(C)(C)C)c2)cc(C(C)(C)C)c1O,inactive,inactive and 71 µM (active),inactive,inactive,
c1ccc(Oc2ccccc2)cc1,inactive,inactive,inactive,inactive,
NCCCCCCN,inactive,inactive,inactive,inactive,
O=C(O)/C=C/C(=O)O,inactive,inactive,inactive,inactive,
C[C@]12CC[C@@H]3c4ccc(O)cc4CC[C@H]3[C@@H]1C[C@@H](O)[C@@H]2O,inactive,31.7 µM (active) and inactive,inactive,inactive,

SMILES,Potency [1],Potency [2],Potency [3],Potency [4],"activity change, negative = inhibition [2]"
CC(O)CC(C)(C)O (centres undefined),inactive,inactive,inactive,inactive,
CC(C)CCCCCCCOC(=O)CCCCC(=O)OCCCCCCCC(C)C,inactive,inactive,inactive,inactive,
O=C1CCCC1,inactive,inactive,inactive,inactive,
COC(=O)CCCC(=O)OC,inactive,inactive,inactive,inactive,
O=C(O)c1ccc(C(=O)O)c(C(=O)O)c1,inactive,inactive,inactive,inactive,
CC(=O)Oc1ccc(C)cc1,inactive,inactive,inactive,inactive,
O=c1[nH]cnc2[nH]ncc12,inactive,inactive,inactive,inactive,
OCc1cccc(Oc2ccccc2)c1,56.4 µM (active),20.3 µM (active) and 39.9 µM (active),inactive,inactive,
COC(=O)c1cccnc1,inactive,inactive,inactive,inactive,
CCc1ccccc1CC,inactive,,inactive,inactive,-28.6% [at 23.6 µM] (inactive)
O=C(O)c1ccc(S(=O)(=O)N(Cl)Cl)cc1,inactive,inactive,inactive,inactive,
CCNC(=S)NCC,inactive,44.8 µM (active),inactive,inactive,
C[Si]1(C)O[Si](C)(C)O[Si](C)(C)O[Si](C)(C)O1,inactive,inactive,inactive,inactive,
c1ccc2c(c1)Cc1ccccc1-2,inactive and 39.9 µM (active),25.6 µM (active) and 7.96 µM (active),inactive,inactive,
C=C(C)[C@H]1CC=C(C)C(=O)C1,inactive,inactive,inactive,inactive,
CCOC(=O)c1ccc(N)cc1,35.6 µM (active),12.6 µM (active),inactive,inactive,
CSc1ccc(Cl)cc1,inactive,inactive,inactive,inactive,
CCCCCC(=O)O,inactive,inactive,inactive,inactive,
CC1(C)CC(N)CC(C)(CN)C1 (centres undefined),inactive,inactive,inactive,5.73 µM (active) and 4.48 µM (active),
O=C(O)Cn1c(=O)n(Cc2ccc(Br)cc2F)c(=O)c2ccc(Cl)cc21,31.7 µM (active) and 15.5 µM (active),79.6 µM (active) and inactive,inactive,inactive,
CCCCCCCCCCO,inactive,inactive and 31.7 µM (active),inactive,inactive,

SMILES,Potency [1],Potency [2],Potency [3],Potency [4],"activity change, negative = inhibition [2]"
CNC(=O)Oc1ccc2c(c1)[C@]1(C)CCN(C)[C@@H]1N2C,71 µM (active) and inactive,inactive,inactive,inactive,
CCCCCCCO,inactive,inactive,inactive,inactive,
CNC(=S)N(C)C,inactive,inactive,inactive,inactive,
C=CC(C)CCCC(C)(C)O (centres undefined),inactive,39.8 µM (active),43.6 µM (active) and inactive,inactive,
C=C(C)C(=O)OCC(C)C,inactive,inactive,inactive,inactive,
CC(=O)CC(C)(C)O,inactive,inactive,inactive,inactive,
CCCCCCCCCCCCCCCCO,17.8 µM (active) and inactive,inactive,inactive,inactive,
COCCCN,inactive,inactive,inactive,inactive,
O=C(O)c1cc2ccccc2cc1O,62.8 µM (active) and 56.4 µM (active),39.9 µM (active),inactive,inactive,
CN(C)c1ccc(O)c2c1C[C@H]1C[C@H]3[C@H](N(C)C)C(=O)C(C(N)=O)=C(O)[C@@]3(O)C(=O)C1=C2O,inactive,inactive,inactive,inactive,
Nc1nc(N)nc(-c2ccccc2)n1,inactive,31.4 µM (active) and 35.6 µM (active),inactive,inactive,
CC(=O)OCc1ccco1,inactive,inactive,inactive,inactive,
COc1cc(OC)c(C(=O)CCCN2CCCC2)c(OC)c1,,inactive,inactive,,
CC(=O)OCCOC(C)=O,inactive,,inactive,inactive,
CC1(C)NC(=O)NC1=O,inactive,35.8 µM (active),inactive,inactive,
N[C@H](Cc1c[nH]c2ccccc12)C(=O)O,inactive,,inactive,inactive,
OCc1ccccc1,,inactive,inactive,inactive,
CCNc1ccccc1,,32.3 µM (active) and inactive,inactive,inactive,
CC(=O)CCC=C(C)C,inactive,inactive,inactive,inactive,
CN(C)CCOC(=O)COc1ccc(Cl)cc1,inactive,,inactive,inactive,
CC(CCO)CC(C)(C)C (centres undefined),,inactive,inactive,inactive,
